Experimental data from PubChem BioAssay AID1159580 (chemical genetic matrix, 2015).
Screen size: about 5,500 compounds; about 2,000 (36%) were called active. Not shown: some 18% with an inconclusive outcome. Cut-off read from the data, not from the text of the source: active = normalized growth mostly below about 0.91 (no sharp cut-off); inconclusive = no clear call, values can overlap the other calls; inactive = mostly above about 0.92. Some of the results follow.

Assay: chemical genetic growth profiling, strain panel (AID 1159580);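 note: tested at 20 µM; growth read once vehicle control cultures reached saturation at 30 °C; 1 = growth at the plate median or of vehicle wells; lower values mean less growth of the strain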
Settings: growth OD

Measured: normalized growth

CCOP(=S)(OCC)SCn1c(=O)oc2cc(Cl)ccc21
active: S. cerevisiae deletion strains, locus YLR262C, strain YPT6 (second series), active compounds read low 0.8 | S. cerevisiae deletion strains, locus YNL071W, strain lat1, active compounds read low 0.91
inactive: S. cerevisiae deletion strains, locus YJR043C, strain POL32, active compounds read low 1.01 | S. cerevisiae deletion strains, locus YJR075W, strain HOC1, active compounds read low 0.995 | S. cerevisiae deletion strains, locus YKL009W, strain mrt4, active compounds read low 0.98 | S. cerevisiae deletion strains, locus YKL068W, active compounds read low 1 | S. cerevisiae deletion strains, locus YKL085W, strain MDH1 (second series), active compounds read low 0.989 | S. cerevisiae deletion strains, locus YKL085W, strain MDH1, active compounds read low 0.989 | S. cerevisiae deletion strains, locus YKL160W, strain elf1, active compounds read low 0.968 | S. cerevisiae deletion strains, locus YKL190W, strain CNB1, active compounds read low 1.01 | S. cerevisiae deletion strains, locus YKR001C, strain vps1, active compounds read low 0.982 | S. cerevisiae deletion strains, locus YKR026C, strain gcn3, active compounds read low 0.947 | S. cerevisiae deletion strains, locus YKR091W, strain srl3, active compounds read low 0.963 | S. cerevisiae deletion strains, locus YLL001W, strain dnm1, active compounds read low 0.967 | S. cerevisiae deletion strains, locus YLL026W, active compounds read low 0.954 | S. cerevisiae deletion strains, locus YLL041C, strain sdh2, active compounds read low 0.954 | S. cerevisiae deletion strains, locus YLR027C, strain aat2, active compounds read low 0.954 | S. cerevisiae deletion strains, locus YLR039C, strain RIC1, active compounds read low 0.97 | S. cerevisiae deletion strains, locus YLR058C, strain SHM2, active compounds read low 1 | S. cerevisiae deletion strains, locus YLR102C, strain apc9, active compounds read low 0.995 | S. cerevisiae deletion strains, locus YLR221C, strain rsa3, active compounds read low 0.964 | S. cerevisiae deletion strains, locus YLR258W, strain gsy2, active compounds read low 0.93 | S. cerevisiae deletion strains, locus YLR262C, strain YPT6, active compounds read low 0.969 | S. cerevisiae deletion strains, locus YLR268W, strain sec22, active compounds read low 0.987 | S. cerevisiae deletion strains, locus YLR320W, strain mms22, active compounds read low 0.942 | S. cerevisiae deletion strains, locus YLR330W, strain CHS5, active compounds read low 0.985 | S. cerevisiae deletion strains, locus YLR342W, strain FKS1 (second series), active compounds read low 1.05 | S. cerevisiae deletion strains, locus YLR342W, strain FKS1, active compounds read low 0.93 | S. cerevisiae deletion strains, locus YLR357W, strain rsc2, active compounds read low 0.949 | S. cerevisiae deletion strains, locus YLR370C, strain arc18, active compounds read low 0.962 | S. cerevisiae deletion strains, locus YLR371W, strain rom2, active compounds read low 1 | S. cerevisiae deletion strains, locus YLR384C, strain iki3, active compounds read low 0.971 | S. cerevisiae deletion strains, locus YLR418C, strain cdc73, active compounds read low 0.97 | S. cerevisiae deletion strains, locus YML016C, strain PPZ1, active compounds read low 0.996 | S. cerevisiae deletion strains, locus YML032C, strain rad52, active compounds read low 0.998 | S. cerevisiae deletion strains, locus YML120C, strain ndi1, active compounds read low 0.965 | S. cerevisiae deletion strains, locus YML124C, strain tub3, active compounds read low 0.991 | S. cerevisiae deletion strains, locus YMR058W, strain fet3, active compounds read low 0.966 | S. cerevisiae deletion strains, locus YMR078C, strain ctf18, active compounds read low 0.989 | S. cerevisiae deletion strains, locus YMR125W, strain sto1, active compounds read low 0.961 | S. cerevisiae deletion strains, locus YMR129W, active compounds read low 0.949 | S. cerevisiae deletion strains, locus YMR205C, strain PFK2, active compounds read low 0.895 | S. cerevisiae deletion strains, locus YMR223W, strain ubp8, active compounds read low 0.998 | S. cerevisiae deletion strains, locus YMR231W, strain pep5, active compounds read low 0.973 | S. cerevisiae deletion strains, locus YMR263W, strain SAP30, active compounds read low 1 | S. cerevisiae deletion strains, locus YMR307W, strain GAS1, active compounds read low 1.03 | S. cerevisiae deletion strains, locus YNL067W, strain RPL9B, active compounds read low 0.993 | S. cerevisiae deletion strains, locus YNL128W, strain TEP1, active compounds read low 0.989 | S. cerevisiae deletion strains, locus YNL153C, strain GIM3, active compounds read low 0.994 | S. cerevisiae deletion strains, locus YNL209W, strain ssb2, active compounds read low 0.983 | S. cerevisiae deletion strains, locus YNL233W, strain BNI4, active compounds read low 0.995 | S. cerevisiae deletion strains, locus YNL248C, strain rpa49, active compounds read low 0.966 | S. cerevisiae deletion strains, locus YNL250W, strain rad50, active compounds read low 0.993 | S. cerevisiae deletion strains, locus YNL271C, strain bni1, active compounds read low 0.992 | S. cerevisiae deletion strains, locus YNL298W, strain CLA4, active compounds read low 0.997 | S. cerevisiae deletion strains, locus YNL307C, strain MCK1, active compounds read low 0.991 | S. cerevisiae deletion strains, locus YNL322C, strain KRE1 (second series), active compounds read low 0.958 | S. cerevisiae deletion strains, locus YNL322C, strain KRE1, active compounds read low 1 | S. cerevisiae deletion strains, locus YNR049C, strain mso1, active compounds read low 0.961 | S. cerevisiae deletion strains, locus YNR052C, strain pop2, active compounds read low 0.992 | S. cerevisiae deletion strains, locus YOL006C, strain TOP1, active compounds read low 0.981 | S. cerevisiae deletion strains, locus YOL012C, strain htz1 1.68 | S. cerevisiae deletion strains, locus YOL147C, strain pex11, active compounds read low 0.996 | S. cerevisiae deletion strains, locus YOR001W, strain rrp6, active compounds read low 0.969 | S. cerevisiae deletion strains, locus YOR061W, strain CKA2, active compounds read low 0.985 | S. cerevisiae deletion strains, locus YOR069W, strain VPS5, active compounds read low 1 | S. cerevisiae deletion strains, locus YOR070C, strain gyp1, active compounds read low 0.961 | S. cerevisiae deletion strains, locus YOR080W, strain dia2, active compounds read low 0.961 | S. cerevisiae deletion strains, locus YOR083W, strain WHI5, active compounds read low 0.961 | S. cerevisiae deletion strains, locus YOR106W, strain vam3, active compounds read low 0.963 | S. cerevisiae deletion strains, locus YOR136W, strain idh2, active compounds read low 0.999 | S. cerevisiae deletion strains, locus YOR144C, strain elg1, active compounds read low 0.982 | S. cerevisiae deletion strains, locus YOR184W, strain ser1, active compounds read low 0.978 | S. cerevisiae deletion strains, locus YOR265W, strain rbl2, active compounds read low 0.952 | S. cerevisiae deletion strains, locus YOR270C, strain vph1, active compounds read low 0.963 | S. cerevisiae deletion strains, locus YOR290C, strain snf2, active compounds read low 0.963 | S. cerevisiae deletion strains, locus YOR316C, strain cot1, active compounds read low 0.991 | S. cerevisiae deletion strains, locus YPL051W, strain arl3, active compounds read low 0.953 | S. cerevisiae deletion strains, locus YPL055C, strain LGE1, active compounds read low 0.981 | S. cerevisiae deletion strains, locus YPL078C, strain atp4, active compounds read low 0.962 | S. cerevisiae deletion strains, locus YPL106C, strain sse1, active compounds read low 0.994 | S. cerevisiae deletion strains, locus YPL240C, strain hsp82, active compounds read low 0.948 | S. cerevisiae deletion strains, locus YPL241C, strain CIN2, active compounds read low 0.994 | S. cerevisiae deletion strains, locus YPR119W, strain clb2, active compounds read low 0.99 | S. cerevisiae deletion strains, locus YPR141C, strain kar3, active compounds read low 0.993 | S. cerevisiae deletion strains, locus YPR163C, strain tif3, active compounds read low 0.993 | S. cerevisiae deletion strains, locus YPR167C, strain met16, active compounds read low 0.984 | S. cerevisiae deletion strains, strain wtn01, active compounds read low 0.99 | S. cerevisiae strains, strain wild type, active compounds read low 0.993
